# Reference: PubChem BioAssay AID1159580 (chemical genetic matrix, 2015)
# In all, about 5,500 compounds went through this assay and about 2,000 (36%) were called active. About 18% were inconclusive and are not listed. The list shows a part of the results. Unmarked numbers belong to inactive results. Cut-off read from the data, not from the text of the source: active = normalized growth mostly below about 0.91 (no sharp cut-off); inconclusive = no clear call, values can overlap the other calls; inactive = mostly above about 0.92.
# Test: chemical genetic growth profiling, strain panel (AID 1159580);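 note: tested at 20 µM; growth read once vehicle control cultures reached saturation at 30 °C; 1 = growth at the plate median or of vehicle wells; lower values mean less growth of the strain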
# Conditions: growth OD
compound,measurement,setting,value
COc1cc(OC)c2c(=O)c(O)c(-c3ccc(OC)c(OC)c3)oc2c1,normalized growth,"S. cerevisiae deletion strains, locus YKL009W, strain mrt4, hits give low values",1.45 [resistant] (active)
same,normalized growth,"S. cerevisiae deletion strains, locus YKL068W, hits give low values",0.994
same,normalized growth,"S. cerevisiae deletion strains, locus YKL085W, strain MDH1 (second series), hits give low values",1.05
same,normalized growth,"S. cerevisiae deletion strains, locus YKL085W, strain MDH1, hits give low values",1.05
same,normalized growth,"S. cerevisiae deletion strains, locus YKL160W, strain elf1, hits give low values",0.922
same,normalized growth,"S. cerevisiae deletion strains, locus YKL190W, strain CNB1, hits give low values",0.202 (active)
same,normalized growth,"S. cerevisiae deletion strains, locus YKR001C, strain vps1, hits give low values",0.738 (active)
same,normalized growth,"S. cerevisiae deletion strains, locus YKR026C, strain gcn3, hits give low values",0.959
same,normalized growth,"S. cerevisiae deletion strains, locus YKR091W, strain srl3, hits give low values",0.953
same,normalized growth,"S. cerevisiae deletion strains, locus YLL001W, strain dnm1, hits give low values",0.906
same,normalized growth,"S. cerevisiae deletion strains, locus YLL026W, hits give low values",0.972
same,normalized growth,"S. cerevisiae deletion strains, locus YLL041C, strain sdh2, hits give low values",0.933
same,normalized growth,"S. cerevisiae deletion strains, locus YLR027C, strain aat2, hits give low values",0.92 (active)
same,normalized growth,"S. cerevisiae deletion strains, locus YLR039C, strain RIC1, hits give low values",0.227 (active)
same,normalized growth,"S. cerevisiae deletion strains, locus YLR058C, strain SHM2, hits give low values",0.295 (active)
same,normalized growth,"S. cerevisiae deletion strains, locus YLR102C, strain apc9, hits give low values",0.929
same,normalized growth,"S. cerevisiae deletion strains, locus YLR113W, strain HOG1, hits give low values",0.944
same,normalized growth,"S. cerevisiae deletion strains, locus YLR221C, strain rsa3, hits give low values",0.865 (active)
same,normalized growth,"S. cerevisiae deletion strains, locus YLR258W, strain gsy2, hits give low values",0.917
same,normalized growth,"S. cerevisiae deletion strains, locus YLR262C, strain YPT6 (second series), hits give low values",0.655 (active)
same,normalized growth,"S. cerevisiae deletion strains, locus YLR262C, strain YPT6, hits give low values",0.374 (active)
same,normalized growth,"S. cerevisiae deletion strains, locus YLR268W, strain sec22, hits give low values",0.558 (active)
same,normalized growth,"S. cerevisiae deletion strains, locus YLR320W, strain mms22, hits give low values",0.853 (active)
same,normalized growth,"S. cerevisiae deletion strains, locus YLR342W, strain FKS1 (second series), hits give low values",0.341 (active)
same,normalized growth,"S. cerevisiae deletion strains, locus YLR342W, strain FKS1, hits give low values",0.875 (active)
same,normalized growth,"S. cerevisiae deletion strains, locus YLR357W, strain rsc2, hits give low values",0.705 (active)
same,normalized growth,"S. cerevisiae deletion strains, locus YLR370C, strain arc18, hits give low values",0.967
same,normalized growth,"S. cerevisiae deletion strains, locus YLR371W, strain rom2, hits give low values",0.645 (active)
same,normalized growth,"S. cerevisiae deletion strains, locus YLR384C, strain iki3, hits give low values",0.942
same,normalized growth,"S. cerevisiae deletion strains, locus YLR418C, strain cdc73, hits give low values",0.559 (active)
same,normalized growth,"S. cerevisiae deletion strains, locus YML016C, strain PPZ1, hits give low values",0.155 (active)
same,normalized growth,"S. cerevisiae deletion strains, locus YML032C, strain rad52, hits give low values",0.91
same,normalized growth,"S. cerevisiae deletion strains, locus YML120C, strain ndi1, hits give low values",0.948
same,normalized growth,"S. cerevisiae deletion strains, locus YML124C, strain tub3, hits give low values",0.845 (active)
same,normalized growth,"S. cerevisiae deletion strains, locus YMR058W, strain fet3, hits give low values",0.35 (active)
same,normalized growth,"S. cerevisiae deletion strains, locus YMR078C, strain ctf18, hits give low values",0.957
same,normalized growth,"S. cerevisiae deletion strains, locus YMR125W, strain sto1, hits give low values",0.982
same,normalized growth,"S. cerevisiae deletion strains, locus YMR129W, hits give low values",0.954
same,normalized growth,"S. cerevisiae deletion strains, locus YMR205C, strain PFK2, hits give low values",0.696 (active)
same,normalized growth,"S. cerevisiae deletion strains, locus YMR223W, strain ubp8, hits give low values",0.759 (active)
same,normalized growth,"S. cerevisiae deletion strains, locus YMR231W, strain pep5, hits give low values",0.973
same,normalized growth,"S. cerevisiae deletion strains, locus YMR307W, strain GAS1, hits give low values",0.381 (active)
same,normalized growth,"S. cerevisiae deletion strains, locus YNL067W, strain RPL9B, hits give low values",0.438 (active)
same,normalized growth,"S. cerevisiae deletion strains, locus YNL071W, strain lat1, hits give low values",0.975
same,normalized growth,"S. cerevisiae deletion strains, locus YNL153C, strain GIM3, hits give low values",0.446 (active)
same,normalized growth,"S. cerevisiae deletion strains, locus YNL183C, strain NPR1, hits give low values",0.941
same,normalized growth,"S. cerevisiae deletion strains, locus YNL209W, strain ssb2, hits give low values",0.572 (active)
same,normalized growth,"S. cerevisiae deletion strains, locus YNL233W, strain BNI4, hits give low values",0.601 (active)
same,normalized growth,"S. cerevisiae deletion strains, locus YNL248C, strain rpa49, hits give low values",0.951
same,normalized growth,"S. cerevisiae deletion strains, locus YNL250W, strain rad50, hits give low values",1.01
same,normalized growth,"S. cerevisiae deletion strains, locus YNL271C, strain bni1, hits give low values",0.922
same,normalized growth,"S. cerevisiae deletion strains, locus YNL298W, strain CLA4, hits give low values",0.975
same,normalized growth,"S. cerevisiae deletion strains, locus YNL307C, strain MCK1, hits give low values",0.893 (active)
same,normalized growth,"S. cerevisiae deletion strains, locus YNL322C, strain KRE1 (second series), hits give low values",0.961
same,normalized growth,"S. cerevisiae deletion strains, locus YNR049C, strain mso1, hits give low values",0.968
same,normalized growth,"S. cerevisiae deletion strains, locus YNR052C, strain pop2, hits give low values",0.761 (active)
same,normalized growth,"S. cerevisiae deletion strains, locus YOL012C, strain htz1",0.232
same,normalized growth,"S. cerevisiae deletion strains, locus YOL147C, strain pex11, hits give low values",0.813 (active)
same,normalized growth,"S. cerevisiae deletion strains, locus YOR001W, strain rrp6, hits give low values",0.922
same,normalized growth,"S. cerevisiae deletion strains, locus YOR061W, strain CKA2, hits give low values",0.285 (active)
same,normalized growth,"S. cerevisiae deletion strains, locus YOR069W, strain VPS5, hits give low values",0.458 (active)
same,normalized growth,"S. cerevisiae deletion strains, locus YOR070C, strain gyp1, hits give low values",0.968
same,normalized growth,"S. cerevisiae deletion strains, locus YOR080W, strain dia2, hits give low values",0.942
same,normalized growth,"S. cerevisiae deletion strains, locus YOR083W, strain WHI5, hits give low values",0.884 (active)
same,normalized growth,"S. cerevisiae deletion strains, locus YOR106W, strain vam3, hits give low values",0.616 (active)
same,normalized growth,"S. cerevisiae deletion strains, locus YOR136W, strain idh2, hits give low values",0.871 (active)
same,normalized growth,"S. cerevisiae deletion strains, locus YOR144C, strain elg1, hits give low values",0.788 (active)
same,normalized growth,"S. cerevisiae deletion strains, locus YOR184W, strain ser1, hits give low values",0.683 (active)
same,normalized growth,"S. cerevisiae deletion strains, locus YOR231W, strain MKK1, hits give low values",0.991
same,normalized growth,"S. cerevisiae deletion strains, locus YOR265W, strain rbl2, hits give low values",0.94
same,normalized growth,"S. cerevisiae deletion strains, locus YOR270C, strain vph1, hits give low values",0.716 (active)
same,normalized growth,"S. cerevisiae deletion strains, locus YOR290C, strain snf2, hits give low values",0.817 (active)
same,normalized growth,"S. cerevisiae deletion strains, locus YOR316C, strain cot1, hits give low values",0.938
same,normalized growth,"S. cerevisiae deletion strains, locus YPL051W, strain arl3, hits give low values",0.763 (active)
same,normalized growth,"S. cerevisiae deletion strains, locus YPL078C, strain atp4, hits give low values",0.958
same,normalized growth,"S. cerevisiae deletion strains, locus YPL106C, strain sse1, hits give low values",0.784 (active)
same,normalized growth,"S. cerevisiae deletion strains, locus YPL240C, strain hsp82, hits give low values",0.92 (active)
same,normalized growth,"S. cerevisiae deletion strains, locus YPL241C, strain CIN2, hits give low values",0.506 (active)
same,normalized growth,"S. cerevisiae deletion strains, locus YPL256C, strain CLN2, hits give low values",0.969
same,normalized growth,"S. cerevisiae deletion strains, locus YPR119W, strain clb2, hits give low values",0.97
same,normalized growth,"S. cerevisiae deletion strains, locus YPR141C, strain kar3, hits give low values",0.996
same,normalized growth,"S. cerevisiae deletion strains, locus YPR163C, strain tif3, hits give low values",0.838 (active)
same,normalized growth,"S. cerevisiae deletion strains, locus YPR167C, strain met16, hits give low values",0.78 (active)
same,normalized growth,"S. cerevisiae deletion strains, strain wtn01, hits give low values",0.66 (active)
same,normalized growth,"S. cerevisiae strains, strain wild type, hits give low values",0.102 (active)
